Composite z-score, z-score and composite Z-score data for six compounds are collected here from PubChem BioAssay.

The subject of test [1] is Human papillomavirus type 1a protein E7 (residues 44-93). As to the kind of experiment: HPV1a E7 fragment binders on microarrays, primary screen, biochemical, small-molecule microarray, residues 44-93, 635 nm fluorescence (AID 1108).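 Also: E7 fragment applied at 1 µg/mL in TBST for 1 h at 4 C; score combines spot fluorescence with its signal to noise ratio.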 Particulars: small-molecule microarray binding, fluorescence 635 nm; higher = more signal.
Test [2] is described as follows: modulators of HCV replicon luciferase signal, primary screen, HCV replication inhibitor project, Huh7 cells, luciferase reporter (AID 1109).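 Also: huh7 hepatoma cells harbouring a luciferase neomycin HCV replicon reporter; luciferase luminescence as measure of HCV replicon replication; test concentration not given here.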 The conditions noted are these: 48 h, higher = more signal. A general note: A replicon is a self-replicating genome or part of one, used to study replication in cells.
The target in test [3] is Left-right determination factor 2 (Homo sapiens) (UniProt O00292). As to the kind of experiment: LEFTY2 binders on small-molecule microarrays, primary screen, biochemical, small-molecule microarray, 635 nm fluorescence scan (AID 1110). The conditions noted are these: LEFTY2 binding, higher = more signal.
Chain of Left-right determination factor 2 (Homo sapiens) (O00292 whole entry, looked up): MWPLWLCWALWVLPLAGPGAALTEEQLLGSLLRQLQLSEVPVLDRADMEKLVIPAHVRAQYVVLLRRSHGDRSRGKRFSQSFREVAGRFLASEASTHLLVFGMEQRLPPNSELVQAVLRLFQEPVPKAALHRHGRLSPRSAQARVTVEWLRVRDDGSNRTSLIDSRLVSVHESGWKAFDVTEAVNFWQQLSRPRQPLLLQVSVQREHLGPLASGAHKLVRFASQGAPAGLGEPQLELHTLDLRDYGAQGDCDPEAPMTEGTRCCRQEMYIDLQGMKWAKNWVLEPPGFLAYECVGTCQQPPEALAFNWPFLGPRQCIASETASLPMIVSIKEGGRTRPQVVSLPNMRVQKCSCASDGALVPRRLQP
Test [4] concerns the target Calmodulin-1 (Homo sapiens) (UniProt P0DP23). As to the kind of experiment: CALM1 binders on microarrays, EGTA buffer, profiling panel, biochemical, small-molecule microarray, Cy5-labelled CALM1 (AID 1111).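 Also: labelled calmodulin applied in Tris saline Tween buffer holding calcium plus EGTA and DTT.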 The conditions noted are these: Cy5-CALM1 binding fluorescence, higher = more signal.
The target is the same in test [5]. The test is described as follows: calcium-bound CALM1 binders on microarrays, profiling panel, artefact control for SMM control-protein annotation, biochemical, small-molecule microarray, Cy5-labelled CALM1, plus calcium (AID 1112).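 Also: score merges spot fluorescence with signal to noise from triplicate slides.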 The conditions noted are these: Cy5-CALM1 binding fluorescence, higher = more signal.
A short description of test [6]: small-molecule microarray binders of probe aWnt5a, primary screen, biochemical, biotinylated probe, 635/667 nm fluorescence (AID 1113).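 Also: score merges 667 nm fluorescence intensity with signal-to-noise per printed feature.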 The conditions noted are these: higher = more signal.
A short description of test [7]: small-molecule microarray binders of probe aShh, primary screen, biochemical, biotinylated probe, 635/667 nm fluorescence (AID 1114).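 Also: probe is biotin-labelled aShh protein from a stem cell growth factor screen; measures binding of labelled protein to compounds printed on the slide; score merges feature fluorescence at 667 nm with signal-to-noise.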 The conditions noted are these: higher = more signal.
The nature of test [8]: small-molecule microarray binders of probe aNog, primary screen, biochemical, biotinylated probe, 635/667 nm fluorescence (AID 1115).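 Also: probe is biotinylated aNog protein used at 0.15 µg/mL for 1 h at 4 C; z-score combines 667 nm fluorescence of each spot with its signal to noise.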 The conditions noted are these: higher = more signal.
The target in test [9] is Torsin-1A-interacting protein 1 (Homo sapiens) (UniProt Q5JTV8). The test is described as follows: LAP1 binders from COS7 cell lysate, primary screen, small-molecule microarray, 635/667 nm fluorescence (AID 1116). Particulars: COS7-hLAP1 lysate binding, 635 nm fluorescence, higher = more signal.
Chain of Torsin-1A-interacting protein 1 (Homo sapiens) (Q5JTV8 whole entry, looked up): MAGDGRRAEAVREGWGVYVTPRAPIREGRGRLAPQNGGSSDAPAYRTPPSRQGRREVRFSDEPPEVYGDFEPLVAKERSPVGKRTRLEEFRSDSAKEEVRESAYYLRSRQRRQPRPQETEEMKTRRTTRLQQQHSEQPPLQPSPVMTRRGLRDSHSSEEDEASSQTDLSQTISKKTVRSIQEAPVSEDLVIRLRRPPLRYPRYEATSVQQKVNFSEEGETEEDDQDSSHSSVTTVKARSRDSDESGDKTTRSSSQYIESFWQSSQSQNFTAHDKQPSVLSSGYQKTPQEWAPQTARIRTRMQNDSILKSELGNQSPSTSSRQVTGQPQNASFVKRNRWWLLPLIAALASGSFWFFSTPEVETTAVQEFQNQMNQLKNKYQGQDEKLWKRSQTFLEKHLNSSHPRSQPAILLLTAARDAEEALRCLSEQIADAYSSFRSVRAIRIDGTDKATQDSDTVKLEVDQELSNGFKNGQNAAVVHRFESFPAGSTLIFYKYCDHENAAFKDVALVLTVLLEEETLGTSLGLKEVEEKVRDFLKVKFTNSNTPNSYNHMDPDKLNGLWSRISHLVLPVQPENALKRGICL
The target in test [10] is Alpha-bungarotoxin (Bungarus multicinctus) (UniProt P60615). As to the kind of experiment: alpha-bungarotoxin binders on microarray, profiling panel, artefact control for SMM control protein annotation, biochemical, small-molecule microarray, Alexa647 label, 635/667 nm fluorescence (AID 1117). The conditions noted are these: alpha-BTX-A647 binding fluorescence, higher = more signal.
Chain of Alpha-bungarotoxin (Bungarus multicinctus) (P60615 whole entry, looked up): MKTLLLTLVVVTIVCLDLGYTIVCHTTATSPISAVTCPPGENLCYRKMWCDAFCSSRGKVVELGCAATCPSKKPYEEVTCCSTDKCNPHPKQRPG

The target in test [11] is Albumin (Bos taurus) (UniProt P02769). As to the kind of experiment: bovine serum albumin binders on microarray, profiling panel, artefact control for SMM control protein annotation, biochemical, small-molecule microarray, Alexa647 label, 635/667 nm fluorescence (AID 1118).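 Also: score merges 667 nm emission intensity and signal-to-noise per printed compound spot.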 Particulars: BSA-A647 binding, fluorescence 635 nm, higher = more signal.
Chain of Albumin (Bos taurus) (P02769 whole entry, looked up): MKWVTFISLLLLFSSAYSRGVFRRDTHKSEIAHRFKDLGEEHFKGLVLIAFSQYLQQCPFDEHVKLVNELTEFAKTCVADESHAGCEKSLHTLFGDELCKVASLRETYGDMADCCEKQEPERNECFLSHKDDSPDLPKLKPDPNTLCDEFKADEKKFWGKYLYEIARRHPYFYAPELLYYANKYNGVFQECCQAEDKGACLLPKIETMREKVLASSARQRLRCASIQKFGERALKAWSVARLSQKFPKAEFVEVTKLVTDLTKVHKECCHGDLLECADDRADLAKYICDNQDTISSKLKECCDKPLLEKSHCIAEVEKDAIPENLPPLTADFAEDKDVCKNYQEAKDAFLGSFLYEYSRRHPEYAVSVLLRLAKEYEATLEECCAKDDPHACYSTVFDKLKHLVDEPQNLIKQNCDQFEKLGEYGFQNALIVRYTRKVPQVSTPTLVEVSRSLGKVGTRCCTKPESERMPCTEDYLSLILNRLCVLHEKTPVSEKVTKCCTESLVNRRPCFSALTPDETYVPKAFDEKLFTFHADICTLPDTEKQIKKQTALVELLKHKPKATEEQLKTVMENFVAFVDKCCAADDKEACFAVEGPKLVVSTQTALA
Test [12] can be described thus: small-molecule microarray binders of probe aXIP, primary screen, biochemical, NeuroSMM set, 635/667 nm fluorescence (AID 1119).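 Also: probe is the protein aXip251-270 applied at 1 µg/mL to compound-printed slides; binding of probe to printed compounds measured as 667 nm fluorescence plus signal to noise.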 The conditions noted are these: higher = more signal, called active from +8 up or from −8 down.
A short description of test [13]: small-molecule binders of probe aNOTCH3, primary screen, biochemical, small-molecule microarray, 635/667 nm fluorescence (AID 1120).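 Also: probe is a biotin-tagged antibody raised against NOTCH3 rather than NOTCH3 protein; score merges spot fluorescence near 667 nm with spot signal to noise.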 The conditions noted are these: higher = more signal.
Test [14] can be described thus: small-molecule binders of probe aNOTCH2, primary screen, biochemical, small-molecule microarray, 635/667 nm fluorescence (AID 1121).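 Also: score merges feature fluorescence read at 667 nm with its signal to noise.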 The conditions noted are these: higher = more signal.
The target of test [15] is Carbonic anhydrase 2 (Homo sapiens) (UniProt P00918). As to the kind of experiment: CAII small-molecule binders, profiling panel, biochemical, small-molecule microarray, Alexa647-labelled CAII (AID 1122). Particulars: CAII-A647 binding fluorescence, higher = more signal.
The nature of test [16]: COS7 lysate on small-molecule microarray, probe aHis, 635 nm (AID 1123).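 Also: z-score combines 667nm fluorescence intensity with signal-to-noise per printed compound spot.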 Particulars: COS7 cell lysate, fluorescence, higher = more signal.
A short description of test [17]: compound binding in COS7 lysate, probe aLAP1, primary screen, cell lysate, small-molecule microarray (AID 1124).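 Also: lysate comes from COS7 cells expressing LAP1 and is applied at 0.3 µg/mL; score merges spot fluorescence near 667 nm with signal-to-noise over triplicate slides.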 Particulars: probe aLAP1, fluorescence, higher = more signal.
The subject of test [18] is Sam68 (KHDRBS1). The test is described as follows: Sam68 small-molecule binders, primary screen, biochemical, small-molecule microarray, 635 nm fluorescence (AID 1125).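 Also: score merges 667 nm channel intensity with signal to noise over triplicate slides.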 The conditions noted are these: small-molecule microarray binding, higher = more signal.
Test [19] relates to Chordin-like protein 2 (CHRDL2). As to the kind of experiment: CHRDL2 small-molecule binders, primary screen, biochemical, small-molecule microarray, 635 nm fluorescence (AID 1126).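 Also: printed compound slides probed with Chrdl2 protein at 4 µg/mL for 1 h at 4 C; score merges 667 nm emission intensity with signal to noise over three replicate slides.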 Particulars: small-molecule microarray binding, fluorescence 635 nm; higher = more signal.
In test [20] the target is Concanavalin-A (Canavalia ensiformis) (UniProt P02866). The test is described as follows: ConA small-molecule binders, primary screen, artefact control for SMM control protein annotation, biochemical, small-molecule microarray, Alexa647 label, 635 nm (AID 1127).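 Also: z combines 667 nm emission intensity with signal-to-noise across three replicate slides.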 Particulars: ConA-A647 binding fluorescence, higher = more signal.
Chain of Concanavalin-A (Canavalia ensiformis) (P02866 whole entry, looked up): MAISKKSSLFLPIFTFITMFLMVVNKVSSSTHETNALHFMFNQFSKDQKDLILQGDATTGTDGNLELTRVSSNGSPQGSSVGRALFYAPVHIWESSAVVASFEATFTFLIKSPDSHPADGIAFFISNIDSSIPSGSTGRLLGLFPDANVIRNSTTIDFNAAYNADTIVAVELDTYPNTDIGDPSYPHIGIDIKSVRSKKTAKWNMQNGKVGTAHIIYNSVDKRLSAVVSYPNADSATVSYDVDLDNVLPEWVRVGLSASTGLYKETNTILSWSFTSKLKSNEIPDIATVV

Activity calls are given as the source filed them.

For the compound `COCCOC(=O)N1C(=O)[C@@]2(c3cc(C#Cc4ccc(OC)cc4)ccc31)[C@H](C(=O)N1CCc3cc(OC)c(OC)cc3C1)[C@H]1C(=O)O[C@H](c3ccccc3)[C@H](c3ccccc3)N1[C@@H]2c1ccc(OCCO)cc1`, the composite z-score was 0.577 in [1]; 0.516 in [3]; 1.24 in test [4]; 0.897 in test [5]; -0.0482 in test [6]; -0.138 in [7]. In addition, the composite z-score is 0.0637 in test [8]; 0.247 in test [9]; 1.41 in test [10]; -0.121 in test [11]; 0.0271 in test [13]; -0.149 in test [14]. In addition, the composite z-score in test [15] is 0.22; in [16] it was -0.0346; in test [17], 0.0459; in test [18], 1.23; in test [19] it was 0.598; in test [20], 1.09. Also, the z-score in test [2] is -0.195. The composite Z-score in test [12] was -0.527 (inactive).

Consider `CN1C(=O)C2C=CC(C(O)C3CCCCC3)N(N(c3ccccc3)c3ccccc3)C2C1=O` (stereo not given), for which the composite z-score in test [1] is -1.93; in test [3] it was -0.939; in test [4], 0.142; in test [5] it was 0.405; in [6] it was 0.204; in test [7] it was 0.117. Moreover, the composite z-score in [8] is 0.0294; in test [9], 0.0416; in test [10] it was -0.232; in [11] it was -0.0103; in [13], 0.367; in [14], 0.232. Moreover, the composite z-score is 0.72 in test [15]; 2.56 in test [16]; 1.21 in test [17]; -0.864 in test [18]; -1.04 in [19]; -1.27 in test [20]. For the same compound, the z-score in test [2] was -0.15. Besides, in test [12], the composite Z-score is 0.54 (inactive).

`COC(=O)[C@@]1(Cc2ccc(OC)cc2)[C@H]2c3cc(C(=O)N4CCCC4)n(CCF)c3C[C@H]2CN1C(=O)c1ccccc1`: the composite z-score in [1] was 0.632; in test [3], -0.191; in test [4], 2.03; in test [5] it was 0.77; in test [6], 1.34; in [7], 2.55. Further, the composite z-score in [8] amounted to 3.06; in [9], 1.19; in test [10] it was 1.04; in [11], 0.978; in test [13], 1.97; in test [14], 1.15. The composite z-score was 0.755 in test [15]; 3.15 in [16]; 0.478 in test [17]; 0.757 in test [18]; -0.258 in test [19]; 0.99 in [20]. Besides, the z-score in test [2] was -1.27. Also, the composite Z-score in test [12] was 0.573 (inactive).

With `C=C(/C(=C/C[C@@H](OC(C)=O)c1ccccc1OCCO)c1cnc2ccccc2c1)C(C)C`, the composite z-score in test [1] is 0.0976; in test [3] it was 0.0798; in [4] it was -0.353; in [5], -0.236; in [6], 0.122; in test [7] it was 0.0328. Moreover, the composite z-score in test [8] was 0.291; in test [9], 0.148; in [10], 1.01; in test [11] it was 0.23; in test [13], -0.0784; in test [14], -0.0859. Besides, the composite z-score in test [15] is 0.571; in [16], 0.503; in test [17], -0.0618; in [18] it was 0.778; in [19], 0.474; in [20] it was 0.871. The z-score in [2] was -1.61. The composite Z-score in [12] is 1.17 (inactive).

Regarding `COCCCNC(=O)[C@@H]1c2ccccc2C(=O)N(Cc2cc(F)cc(C(F)(F)F)c2)[C@H]1c1ccc(CO)cc1`, the composite z-score in [1] is -1.6; in [3], -1.36; in test [4] it was -0.365; in test [5] it was -0.167; in test [6], -0.212; in test [7] it was -0.153. Also, the composite z-score is -0.285 in test [8]; -1.13 in test [9]; -0.4 in [10]; -0.146 in test [11]; -0.388 in test [13]; -0.0826 in test [14]. Besides, the composite z-score in test [15] was 0.761; in test [16], -0.838; in test [17], -0.438; in test [18], -1.24; in test [19], -1.24; in [20], -0.265. In [2], the z-score is -0.252. In addition, the composite Z-score in test [12] is 0.147 (inactive).

Turning to `O=C1NC(=O)C2C1C=CC(C(O)c1ccc3c(c1)OCO3)N2Nc1ccc(Cl)cc1Cl` (stereo not given), the composite z-score is -0.85 in test [1]; -0.0483 in test [3]; 1.43 in test [4]; 0.527 in test [5]; -0.0846 in test [6]; -0.232 in test [7]. Besides, the composite z-score was 0.265 in [8]; 1.73 in test [9]; 0.114 in test [10]; 0.817 in test [11]; 0.144 in test [13]; -0.063 in [14]. For the same compound, the composite z-score in test [15] was found to be 0.566; in [16], 3.03; in test [17], 1.19; in test [18], 0.355; in test [19], 0.26; in [20], 0.148. Besides, the z-score in test [2] is -0.795. The composite Z-score in [12] was 0.549 (inactive).
